Measured values reported in PubChem BioAssay (NCI).
“And” between values parts separate entries of the source, which are not always exact repeats. Equal entries are not always repeated. About 79,000 compounds went through this panel and 15% of them were active in at least one assay; those are over-represented in the sample as a whole. A structure can be active in one record and inactive in another. The source made the active and inactive calls. Cut-off read from the data, not from the text of the source: active = growth inhibition above about 70%; inactive = the rest.

Assay: NCI Yeast Anticancer Drug Screen. Data for the sgs1 mgt1 strain (AID 161);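 note: 0% = growth of cultures given vehicle only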
Conditions: S. cerevisiae sgs1 mgt1 strain, stronger effect = higher value
Method: Growth inhibition of yeast strains with defined genetic alterations is measured as a screen for potential anti-cancer activity. Selected strains with alterations in DNA damage repair or cell cycle control were exposed to compounds and growth inhibition was measured relative to vehicle treated controls. The strain used in this assay is sgs1 mgt1

[1] = at 5.0 µM (retest, dose inferred, filed as 0.5)
[2] = at 50.0 µM (retest, dose inferred, filed as 5.0)

SMILES | growth inhibition [1] | growth inhibition [2] | growth inhibition (at 50.0 µM)
c1cc2c3c(c1)c1cc4c(cc1c[n+]3CC2)OCO4 | 25% (inactive) | 41% (inactive) | 92.1% (active)
CCSSC(=Nc1ccccc1)OCC(C)C | 47% (inactive) | 97% (active) | 71.8% (active)
COc1ccc(Oc2ccccc2N)cc1 | -2% (inactive) | 93% (active) | 69.3% (inactive)
O=C(/C=C/c1ccc(Cl)cc1)NC1C=Nc2ccc([N+](=O)[O-])cc2NC1=O (configuration not stated) | 29% (inactive) | 93% (active) | 96.6% (active)
CCN(CC)CCNc1nc(NCCN(CC)CC)c2nc(-c3ccccc3)c(-c3ccccc3)nc2n1 | 95% (active) | 99% (active) | 98.8% (active)
Fc1ccc2nc3ccccc3nc2c1 | 0% (inactive) | 10% (inactive) | 22.6% (inactive)
O=C1OC(CN2CCOCC2)CN1/N=C/c1ccc([N+](=O)[O-])o1 (configuration not stated) | 18% (inactive) | 80% (active) | 86% (active) and 69.8% (inactive)
CC(NNC(=S)N1CCN(c2ccccn2)CC1)c1nccc2ccccc12 (configuration not stated) | 58% (inactive) | 99% (active) | 1.8% (inactive)
CCCCCCCCCCCCN1C(=O)[N+](C)(C)N=C1[O-] | 7% (inactive) | 60% (inactive) | 99.1% (active)
N#CC1(C2SCCS2=O)C2=C(C(=O)c3ccccc3C2=O)N2CCCC21 (configuration not stated) | 23% (inactive) | 67% (inactive) | 83.8% (active)
C=C(C)C(=O)Oc1ccc(N=Nc2ccccc2)ccc1=O | 6% (inactive) | 93% (active) | 93% (active)
CCOc1ccc2ccccc2c1C(Cc1ccc(Cl)cc1)NCCO (configuration not stated) | -21% (inactive) | 2% (inactive) | 94.3% (active)
CN(C)CCCN=c1c2ccccc2n(O)c2cccc([N+](=O)[O-])c12 | 2% (inactive) | -1% (inactive) | 46.9% (inactive)
CC(NC(=O)C(N)Cc1ccccc1)C(=O)NC1C(CO)OC(n2cnc3c(N)ncnc32)C1O (configuration not stated) | -5% (inactive) | -20% (inactive) | 3.5% (inactive)
